This is a sample that favours compounds with a hit; in the whole collection about 4.2% have one here.
NLRP3 yeast inh: NALP3 inflammasome inhibitors in reconstituted yeast, primary screen, luminescence, uHTS; Yeast reconstituted NLRP3/ASC/caspase-1, beta-gal luminescence, 24 h; inhibition, % at 10 µM; 330,000 compounds, 0.39% hits;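 active = inhibition of 50% or more; inactive = inhibition below 50%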;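 also: plate controls were induced DMSO wells for no effect and uninduced yeast grown without galactose for full effect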
tim23-1 inh: growth inhibitors of tim23-1 mutant yeast, primary screen, luminescence, uHTS. AID 463212, 2010. inhibition, % at 20 µM. 330,000 compounds, 1.3% hits. S. cerevisiae tim23-1 growth, BacTiter-Glo luminescence, 24 h;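 active = growth inhibition of the mutant yeast at or above 50%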;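 also: temperature-sensitive mutant grown at 25 °C; plate controls were DMSO-treated mutant yeast for no effect and medium wells lacking yeast for full effect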
PfHsp90 yeast 2: growth inhibition of PfHsp90-expressing yeast, primary screen, antimalarial PfHsp90 inhibitor project, S. cerevisiae, BacTiter-Glo luminescence, single point, set 2 | BacTiter-Glo ATP, 48 h; yeast lacking PDR1 and PDR3 efflux regulators | inhibition, % at 9.4 µM | 310,000 compounds, 0.32% hits | AID 504621, 2011;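 active = every replicate shows inhibition above about 80%, whatever the replicate mean, limit read from the data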;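 also: 0% = DMSO neutral controls and 100% = 20 µM radicicol positive controls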
tim10-1 inh: growth inhibitors of tim10-1 mutant yeast, primary screen, luminescence, uHTS; S. cerevisiae tim10-1 ts strain growth, BacTiter-Glo, 24 h; inhibition, % at 20 µM; 330,000 compounds, 2.2% hits;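 active = inhibition of at least 40%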;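 also: mutant grown at 25 °C; 0% = DMSO wells with yeast and 100% = wells holding no yeast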
TIM10 inh: growth inhibitors of isogenic TIM10 control yeast, primary screen, counter-screen for tim10-1 yeast inhibitor project, luminescence, uHTS; inhibition, % at 10 µM; 330,000 compounds, 1.4% hits; AID 463195, 2010; S. cerevisiae TIM10 strain growth, BacTiter-Glo luminescence, 24 h;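 active = inhibition of 40% or more at the single tested concentration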;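 also: wild-type TIM10 isogenic control strain grown at permissive 25 °C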
NALP1 inh: NALP1 inflammasome inhibitors in reconstituted yeast, colorimetric, S. cerevisiae, triplicate retest | S. cerevisiae NALP1/ASC/caspase-1 growth, X-gal OD620, 72 h | AID 2071, 2009 | inhibition, % at 10 µM | 280,000 compounds, 0.61% hits; in the data active = inhibition mostly above about 24%, no sharp cut-off; inactive = mostly below about 32%
tim10 confirm: growth inhibitors of wild-type TIM10 yeast, confirmation, counter-screen for tim10-1 synthetic lethality project, single concentration, luminescence, S. cerevisiae; 4,600 compounds, 63% hits; shares compounds with TIM10 inh; inhibition, % at 10 µM; S. cerevisiae tim10 strain growth, BacTiter-Glo luminescence, 24 h; AID 463215, 2010;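 active = inhibition of yeast growth at or above a set limit in either of two replicates at 10 µM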;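 also: this counterscreen used the strain with wild-type TIM10; 0% = yeast with DMSO and 100% = medium wells lacking yeast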
tim23-1 conf: tim23-1 mutant yeast growth inhibitors, confirmation, luminescence, single concentration; AID 463218, 2010; inhibition, % at 20 µM; S. cerevisiae tim23-1 growth, BacTiter-Glo luminescence, 24 h; shares compounds with tim23-1 inh; 4,400 compounds, 83% hits;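 active = inhibition above about 39% in either of two replicate wells at 20 µM, limit read from the data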;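 also: temperature-sensitive tim23-1 mutant grown at 25 °C; 0% = DMSO wells with yeast and 100% = medium wells without yeast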
* = called active by the depositor; nt = no result shown.

SMILES	NLRP3 yeast inh	tim23-1 inh	PfHsp90 yeast 2	tim10-1 inh	TIM10 inh	NALP1 inh	tim10 confirm	tim23-1 conf
O=C(Nc1ccc(Cl)c(S(=O)(=O)Nc2ccccc2Cl)c1)c1cccs1	-8.6	52.9*	-62.0	32.6	44.7*	32.0	46.0*	69.0*
CCCOc1ccc(C(=O)CCNC(Cc2c[nH]c3ccccc23)C(=O)O)cc1 (stereo not given)	26.7	73.7*	5.3	25.5	49.1*	7.2	37.2*	23.0
CC(C)(C)c1ccc(S(=O)(=O)N2CCC(c3nc4ccc(Cl)cc4[nH]3)CC2)cc1	13.1	63.8*	-23.5	26.0	49.9*	7.8	56.0*	22.0
O=C(CSc1ccc2nnc(-c3cccc(F)c3)n2n1)N1CCCc2ccccc21	-9.8	10.2	15.5	31.4	9.0	14.5	nt	nt
O=S(=O)(Nc1ccc2oc(-c3ccccc3)nc2c1)c1ccccc1	25.8	73.8*	-24.4	36.6	45.4*	-5.3	36.5*	65.8*
CCN1C(=O)/C(=C\c2ccncc2)SC1=S	-7.0	68.0*	36.3	25.9	51.5*	nt	39.2*	14.8
CC(=O)n1cc(C(C[N+](=O)[O-])SCCN)c2ccccc21 (stereo not given)	42.6	89.2*	nt	22.9	91.3*	6.6	91.6*	-30.7
CCOC(=O)N1CCC2(CC1)C(C#N)=C(N)Oc1c2sc2nc(C)cc(C)c12	5.7	60.8*	-36.3	36.3	51.0*	13.3	36.0*	51.2*
Cc1cc(/C=C\c2ccccc2)nc2ccccc12	22.0	20.6	-92.9	4.8	52.8*	2.8	61.7*	nt
CC12CC3CC(C)(C1)CC(C(=O)NC(=S)N1CCCCC1)(C3)C2	24.6	51.0*	-23.2	24.9	41.5*	8.9	13.6	32.2
CC(OC(=O)/C=C/c1ccc2ccccc2n1)C(=O)N(C)c1ccccc1 (stereo not given)	26.7	52.4*	3.9	34.8	42.9*	nt	42.0*	53.3*
O=C(N/N=C/c1cc(Br)cc(Cl)c1O)c1ccc2c(c1)OCO2	9.1	57.1*	-48.8	-3.2	43.5*	nt	31.4*	56.6*
C/C(=N/NC(=O)NC12CC3CC(CC(C3)C1)C2)c1ccccc1	6.4	31.8	8.9	6.6	21.3	15.3	nt	nt
O=C(Nc1ccc(Oc2cccc3ccccc23)cc1)c1ccco1	46.3	58.4*	0.6	12.7	40.0*	-8.4	25.4	76.8*
Cc1cc(C)nc(SCc2csc(-c3ccccc3)n2)n1	-9.3	28.1	-25.3	39.8	15.1	21.5	nt	nt
O=Cc1ccccc1OCCOc1ccc([N+](=O)[O-])cc1	22.6	58.4*	9.5	36.4	75.8*	-8.9	68.0*	89.5*
Cc1ccc(S(=O)(=O)N2CCOCC2)cc1NC(=O)CSCc1c(C)noc1C	3.5	2.9	-56.5	13.6	13.3	nt	nt	nt
Cc1c(-c2nc3ccccc3[nH]2)cnn1C	16.7	-0.1	-19.3	-41.2	3.1	nt	nt	nt
Cc1cc(=O)n(C)c(=O)n1CCCCCCOc1ccc([N+](=O)[O-])cc1	24.1	5.6	nt	17.8	-2.4	8.4	nt	nt
CNc1nnc(-c2cc3cc(Cl)ccc3oc2=O)s1	11.8	23.1	nt	17.7	46.2*	6.9	32.7*	nt
CC(=O)Nc1ccc(-c2cn3c(n2)SCC3)cc1	-4.3	6.1	13.1	0.1	-20.3	17.1	nt	nt
COC(=O)CCCCCN1C(=O)/C(=C\c2ccncc2)SC1=S	6.8	43.3	-12.8	13.4	41.8*	-5.4	28.4*	nt
CCOC(=O)C1CCN(S(=O)(=O)c2cc(Br)cc3c2N(C(=O)C2CC2)CC3)CC1	8.2	32.5	-12.8	33.8	33.2	36.7	nt	nt
Cc1nnc(Sc2nc3ccccc3o2)c2ccccc12	40.0	31.4	29.3	38.9	29.8	19.0	nt	nt
CCc1ccccc1NC(=S)NCC1CCN(c2ccc(OC)cc2)C1 (stereo not given)	12.9	47.8	6.7	-4.4	40.4*	nt	52.5*	nt
SMILES	NLRP3 yeast inh	tim23-1 inh	PfHsp90 yeast 2	tim10-1 inh	TIM10 inh	NALP1 inh	tim10 confirm	tim23-1 conf
O=C(c1ccco1)N1CCN(c2nnc(-c3ccccc3)c3ccccc23)CC1	5.9	51.0*	-6.6	32.4	40.0	-4.5	5.0	29.8
O=C(CN1C(=O)c2ccccc2S1(=O)=O)NC(Nc1ccccc1F)C(Cl)(Cl)Cl (stereo not given)	2.7	8.7	12.0	0.5	9.9	7.3	nt	nt
COc1cccc(C(NC(C)=O)c2ccc3cccnc3c2O)c1 (stereo not given)	32.8	43.0	13.2	1.4	-38.9	8.0	nt	nt
O=C(C1CCCO1)N1N=C(c2ccc(Br)cc2)CC1c1ccco1 (stereo not given)	21.9	39.3	-26.9	36.8	26.6	31.4	nt	nt
COc1cnc(-c2ccccn2)nc1Oc1ccc(Cl)c2ccccc12	34.3	40.1	nt	36.7	53.4*	5.4	40.7*	nt
O=C1CC(c2ccco2)CC(O)=C1C=Nc1ccccc1-c1ccccc1 (stereo not given)	1.5	32.0	nt	38.0	41.2*	-8.5	24.9	nt
O=c1[nH]cnc2c1c(-c1ccccc1)cn2-c1ccc(Br)cc1	-62.9	43.3	-91.2	31.2	41.6*	-0.4	38.0*	nt
O=C(Cc1ccc(F)cc1)OCC(=O)N1CCN(S(=O)(=O)c2ccc(Cl)cc2)CC1	11.8	18.0	nt	34.3	14.2	nt	nt	nt
CCc1cccc2c(C(=O)CCl)c[nH]c12	-20.3	53.9*	-75.9	29.5	42.0*	25.7	27.5	54.0*
COCC(C)n1c(C)cc(C(=O)COC(=O)C2=NN(c3ccccc3)C(=O)CC2)c1C (stereo not given)	4.9	23.4	nt	27.0	19.4	0.8	nt	nt
CCOC(=O)c1ccc(S(=O)(=O)n2c(CN3CCCCC3)nc3ccccc32)cc1	9.1	35.3	-13.0	37.1	50.2*	17.5	27.9	nt
CN1CCN(c2ccc(NC(=S)NC(=O)c3cccc4ccccc34)cc2)CC1	23.9	-3.1	23.3	-2.9	3.1	10.1	nt	nt
COc1ccc(C(=O)O/N=C(\N)Cc2ccc(Cl)cc2)cc1OC	4.0	67.6*	-17.3	-1.8	79.0*	16.9	86.4*	49.0*
CC1CCc2[nH]c3ccc(C(=O)O)cc3c2C1 (stereo not given)	15.3	4.9	22.0	8.3	1.9	22.8	nt	nt
O=c1c2ccccc2c(-c2cccc(C(F)(F)F)c2)nn1-c1ccccc1	8.8	34.5	-29.2	14.8	-22.3	-5.4	nt	nt
